These results are taken from PubChem BioAssay AID434931 (National Center for Advancing Translational Sciences (NCATS), 2010).

“And” between values parts separate entries of the source, which are not always exact repeats. Equal values may be shown once. Inconclusive results are not listed. Unmarked numbers belong to inactive results. The source made the active and inactive calls. Calls come from the whole dose curve; as a rule, active = well fitted inhibition curve with a large enough effect; inconclusive = small, poorly fitted or top-dose-only effect, or another doubt; inactive = no such curve, though single readings can be large or run the other way.

Chain of Neuropeptide S receptor (Homo sapiens) (Q6W5P4 whole entry, looked up): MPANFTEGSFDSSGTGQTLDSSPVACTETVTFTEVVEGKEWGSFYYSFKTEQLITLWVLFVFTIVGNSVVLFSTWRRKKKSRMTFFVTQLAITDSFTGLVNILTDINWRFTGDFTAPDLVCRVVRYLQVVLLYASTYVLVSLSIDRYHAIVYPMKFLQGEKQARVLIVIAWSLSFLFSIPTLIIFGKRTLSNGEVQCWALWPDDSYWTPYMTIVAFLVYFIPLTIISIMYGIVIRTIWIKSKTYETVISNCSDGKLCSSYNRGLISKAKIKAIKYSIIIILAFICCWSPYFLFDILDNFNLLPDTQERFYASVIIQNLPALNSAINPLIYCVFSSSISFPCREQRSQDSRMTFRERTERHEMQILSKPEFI

The target in this assay is Neuropeptide S receptor (Homo sapiens) (UniProt Q6W5P4). Put plainly: Confirmation Concentration-Response Assay for Antagonists of the Neuropeptide S Receptor: Robust Characterization of Calcium Signal Transduction. The settings on record: CHO-NPSR cells, NPS-induced calcium fluorescence (FDSS); series mostly up to 31.6 µM; activity, negative = inhibition: at the top concentration. The text has this:
NIH Chemical Genomics Center [NCGC] NIH Molecular Libraries Probe Production centers Network [MLPCN] MLPCN Grant: X01-DA026210-01 Assay Submitter (PI): Heilig, Markus Alexander NCGC Assay Overview: Neuropeptide S receptor (NPSR), previously known as GPR154, is a recently de-orphanized G protein coupled receptor. Its endogenous ligand is the 20 amino acids peptide Neuropeptide S (NPS). […] NPS and its receptor are found in various tissues. Specifically they are highly expressed in brain areas that have been implicated in modulation of arousal, stress and anxiety. Central administration of NPS in mice produces an unusual profile of activity by inducing wakefulness and arousal, while at the same time suppressing anxiety. Therefore, NPSR may represent a novel drug target for the treatment of sleep and anxiety disorders. To identify NPSR antagonists, we developed a cell-based assay with transfected NPS receptor. NPS can stimulate the production of cAMP as well as release intracellular calcium in Chinese hamster ovary cells stably expressing NPS receptor. This change in intracellular calcium can be detected using a calcium indicator dye on a calcium imaging plate reader system (FDSS). This particular assay uses a high density of sampling across concentration-response space to establish more confidence estimates of potency.
NCGC Assay Protocol Summary: A Chinese hamster ovary (CHO) cell line stably expressing the NPS receptor (CHO-NPSR) was obtained from Dr. Heilig lab at NIAAA and maintained in F-12 Kaighn's media (Invitrogen, Carlsbad, CA, 21127) supplemented with 10 % FBS, 100 units/ml penicillin, 100 ug/ml streptomycin and 250 ug/ml geneticin at 37C, 5% CO2 in a humidified atmosphere. Before the assay, aliquots of cells were frozen and stored at -135C. The assay was performed on a FDSS-7000 kinetic plate reader in 1536-well format. For both agonist (1-220s) and antagonist (221-400s) phases, the maximums of kinetic fluorescence responses were converted separately into text files using the instrument's software data export utility. Data for agonist response were normalized to the controls for basal activity (DMSO only) and 100% activation (NPS). […] AC50 values were determined from concentration-response data modeled with the standard Hill equation. NPS 1536-well FDSS assay protocol: (1) Frozen CHO-NPSR cells were thaw, washed once with fresh media and resuspended in F-12 Kaighn's media supplemented with 10 % FBS, 100 units/ml penicillin and 100 ug/ml streptomycin. Cells were plated at 3 ul/well (1200 cells) to black, clear-bottom, tissue-culture treated 1536-well plates, and then cultured at 37C, 5 % CO2 for 16 to 30 hours. (2) Add 3 ul of calcium dye (from High Performance PBX Calcium Assay Kit, BD Biosciences). The calcium dye was prepared according to the manufactory's instruction. (3) Incubation at 37C, 5 % CO2 for 60 to 120 min. (4) Load plates to FDSS-7000. The following steps were performed on FDSS-7000. (5) Record fluorescent background (Ex 480 nm, Em 520-560 nm) for 10 s. (6) Add 23 nl/well of compound in DMSO solution. The final titration for each compound was between 0.6 nM and 46 uM. Record agonist response for 210 s. (7) Add 2 ul of stimulation reagent (1X HBSS buffer, 0.1% BSA, 60 nM NPS). Record antagonist response for 140 s. Keywords: MLSMR, MLPCN, NIH Roadmap, qHTS, NCGC, NPS, Neuropeptide S Antagonists
In the case of `COc1cccc(C2c3c(ncn(-c4ccccc4C(C)(C)C)c3=N)Oc3ccc4ccccc4c32)c1` (stereo not given), the Potency is 1.74 µM (active).
The same measure, in the same setting: as for `COc1cccc(C2c3c(ncn(-c4cccc(Cl)c4)c3=N)Oc3ccc4ccccc4c32)c1` (stereo not given), the figure is 4.38 µM (active); as for `COc1ccc(C2c3c(ncn(Cc4ccccc4)c3=N)Oc3ccc4ccccc4c32)cc1OC` (stereo not given), 0.619 µM (active).
Turning to `CC(C)(C)OC(=O)Nc1ncnc2c1C(c1ccccc1)c1c(ccc3ccccc13)O2` (stereo not given), the “activity, negative = inhibition” value is 38.2%.
As for `COc1cccc(C2c3c(ncn(-c4ccccc4OC)c3=N)Oc3ccc4ccccc4c32)c1` (stereo not given), the Potency is 1.24 µM (active).
Consider `COc1ccc(C2C3=C(N=CN(CCN4CCOCC4)C3N)Oc3ccccc32)cc1OC` (stereo not given), for which the “activity, negative = inhibition” value was 4.73%.
Regarding `COc1cccc(C2c3c(ncn(-c4ccccc4)c3=N)Oc3ccc4ccccc4c32)c1` (stereo not given), the Potency is 1.55 µM (active) and 139 nM (active).
As to `COc1cccc(C2c3c(ncn(-c4ccccc4C#N)c3=N)Oc3ccc4ccccc4c32)c1` (stereo not given), the Potency is 3.1 µM (active).
Still for that read-out and setting: as for `N#CC1=C(NC=NCc2ccccc2)Oc2ccc3ccccc3c2C1c1ccccc1` (stereo not given), the figure is 0.779 µM (active); as for `COc1cccc(C2c3c(ncn(-c4ccccc4C)c3=N)Oc3ccc4ccccc4c32)c1` (stereo not given), 5.52 µM (active); as for `N=c1c2c(ncn1-c1ccccc1)Oc1ccc3ccccc3c1C2c1ccc2c(c1)OCCO2` (stereo not given), 0.276 µM (active).
Consider `COc1cccc(C2C(C#N)=C(NC(=O)CCc3ccccc3)Oc3ccc4ccccc4c32)c1` (stereo not given), for which the “activity, negative = inhibition” value is 39.1%.
On to `COc1cccc(C2c3c(ncn(CCCN4CCOCC4)c3=N)Oc3ccc4ccccc4c32)c1` (stereo not given), for which the Potency was 1.39 µM (active).
On the same count and under the same terms, as for `CCOC(=O)c1ccc(-n2cnc3c(c2=N)C(c2cccc(OC)c2)c2c(ccc4ccccc24)O3)cc1` (stereo not given), the figure is 2.46 µM (active); as for `COc1cccc(C2c3c(ncn(-c4cccc(C#N)c4)c3=N)Oc3ccc4ccccc4c32)c1` (stereo not given), 2.76 µM (active).
On to `COc1ccc(C2c3c(nc(Cc4ccccc4)[nH]c3=O)Oc3ccc4ccccc4c32)cc1OC` (stereo not given), for which the “activity, negative = inhibition” value was 11%.
As to `COc1cccc(C2c3c(ncn(-c4ccccc4SC)c3=N)Oc3ccc4ccccc4c32)c1` (stereo not given), the Potency was 0.0246 µM (active).
As to `COc1cccc(C2c3c(ncn(-c4ccc5c(c4)OCO5)c3=N)Oc3ccc4ccccc4c32)c1` (stereo not given), the Potency was 0.0438 µM (active).
As to `Fc1ccc(-c2c(P(=S)(c3ccccc3)c3ccccc3)n3ccccc3[n+]2C/C=C/c2ccccc2)cc1`, the Potency is 0.0201 µM (active).
Same read-out and setting: in the case of `COc1cccc(C2c3c(ncn(-c4cccc(Br)c4)c3=N)Oc3ccc4ccccc4c32)c1` (stereo not given) it was 2.46 µM (active); in that of `COc1ccc(C2c3ccc(OCc4ccccc4)cc3Oc3ncn(CCN4CCOCC4)c(=N)c32)cc1OC` (stereo not given), 11 µM (active).
Same read-out and setting: as for `O=C(Cc1ccccc1)Nc1ncnc2c1C(c1ccccc1)c1c(ccc3ccccc13)O2` (stereo not given), the figure is 1.1 µM (active); as for `COc1cccc(C2c3c(ncn(-c4ccc(C(C)(C)C)cc4)c3=N)Oc3ccc4ccccc4c32)c1` (stereo not given), 1.24 µM (active).
Consider `COc1cccc(C2c3c(ncn(-c4ccccc4Cl)c3=N)Oc3ccc4ccccc4c32)c1` (stereo not given), for which the Potency was 4.38 µM (active).
Still for that read-out and setting: as for `CCC(C)(CCN1CCOCC1)N(Cc1cc2ccccc2n(C)c1=O)C(=O)C1CCCCC1` (stereo not given), the figure is 0.00135 µM (active).
Take `COc1cccc(C2c3c(ncn(-c4ccc(-c5ccccc5)cc4)c3=N)Oc3ccc4ccccc4c32)c1` (stereo not given): the “activity, negative = inhibition” value was -2.66%.
Take `N=c1c2c(ncn1-c1ccccc1)Oc1ccc3ccccc3c1C2c1ccc2c(c1)CCO2` (stereo not given): the Potency is 0.124 µM (active).
On the same count and under the same terms, in the case of `N=c1c2c(ccn1Cc1ccccc1)Oc1ccc3ccccc3c1C2c1ccccc1` (stereo not given) it was 3.91 µM (active).
In the case of `COc1cccc(C2c3c(ncn(-c4ccccc4)c3=N)Oc3ccc4ccccc4c32)c1OC` (stereo not given), the Potency is 0.981 µM (active).
Still for that read-out and setting: as for `COc1cccc(C2c3c(ncn(-c4ccccc4-c4ccccc4)c3=N)Oc3ccc4ccccc4c32)c1` (stereo not given), the figure is 8.74 µM (active); as for `COc1cccc(C2c3c(ncn(-c4cccc(F)c4)c3=N)Oc3ccc4ccccc4c32)c1` (stereo not given), 0.0695 µM (active).
Still for that read-out and setting: as for `COc1ccc(C2c3c(n(CCCc4ccccc4)cnc3=N)Oc3ccc4ccccc4c32)cc1OC` (stereo not given), the figure is 4.92 µM (active); as for `COc1ccc(C2c3ccc4ccccc4c3Oc3ncn(CCN4CCOCC4)c(=N)c32)cc1OC` (stereo not given), 3.48 µM (active).
On the same count and under the same terms, in the case of `COc1cccc(C2c3c(ncn(-c4ccc(Br)cc4)c3=N)Oc3ccc4ccccc4c32)c1` (stereo not given) it was 3.1 µM (active).
In the case of `COc1ccc(C2c3c(nc(CCCc4ccccc4)[nH]c3=O)Oc3ccc4ccccc4c32)cc1OC` (stereo not given), the “activity, negative = inhibition” value is 19.1%.
Consider `COc1cccc(C2c3c(ncn(-c4cccc(OC)c4)c3=N)Oc3ccc4ccccc4c32)c1` (stereo not given), for which the Potency was 0.391 µM (active).
Still for that read-out and setting: in the case of `COc1cccc(C2c3c(ncn(-c4ccccc4Br)c3=N)Oc3ccc4ccccc4c32)c1` (stereo not given) it was 2.76 µM (active).
Still for that read-out and setting: as for `COc1cccc(C2c3c(ncn(-c4ccc(NC(C)=O)cc4)c3=N)Oc3ccc4ccccc4c32)c1` (stereo not given), the figure is 4.38 µM (active).
Still for that read-out and setting: in the case of `COc1cccc(C2c3c(ncn(-c4ccncc4)c3=N)Oc3ccc4ccccc4c32)c1` (stereo not given) it was 3.91 µM (active).
On to `COc1cccc(C2C(C#N)=C(NC(=O)NCc3ccccc3)Oc3ccc4ccccc4c32)c1` (stereo not given), for which the “activity, negative = inhibition” value was -9.8%.
